The campaign covered roughly 75,000 compounds. About 15 (0.02%) were called active. Another 3% or so got no clear call; they are omitted. The full list was thinned out, with actives kept by preference. Values without a mark were called inactive. Calls come from the whole dose curve; as a rule, active = well fitted inhibition curve with a large enough effect in the main read-out, with a control signal flat (not every such curve was filed as active); inconclusive = small, poorly fitted or top-dose-only effect, or a change in a side signal; inactive = flat fitted curve, though single readings scatter.
These compounds were tested against Caspase-7 (Homo sapiens) (UniProt P55210) (assay: qHTS Assay for Allosteric/Competitive Inhibitors of Caspase-7). Details: recombinant caspase-7, Ac-DEVD-AFC fluorescence rate; series mostly up to 57.5 µM; activity change, negative = inhibition: at the top concentration.
Sequence of Caspase-7 (Homo sapiens) (P55210 24-198 limits assumed): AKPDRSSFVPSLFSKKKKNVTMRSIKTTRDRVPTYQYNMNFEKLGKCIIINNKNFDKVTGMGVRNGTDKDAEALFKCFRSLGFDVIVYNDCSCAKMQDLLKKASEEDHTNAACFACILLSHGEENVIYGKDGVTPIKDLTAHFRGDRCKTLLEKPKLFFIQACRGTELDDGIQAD
Sequence of Caspase-7 (Homo sapiens) (P55210 207-303 limits assumed): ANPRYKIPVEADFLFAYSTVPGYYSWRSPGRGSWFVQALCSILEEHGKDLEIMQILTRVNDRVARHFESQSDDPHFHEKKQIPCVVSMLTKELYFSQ
Text: NIH Molecular Libraries Screening Centers Network [MLSCN]
NIH Chemical Genomics Center [NCGC]
PI Name: Dr. James Wells,
Dr. Enrique Perez-Paya, Dr.Janice Williams, Dr. Dennis Wolan, a person
The caspases (Cysteine Aspartyl Protease) comprise a related family of 14 dimeric proteases that are critical mediators of apoptosis (programmed cell death) and inflammation. The caspases represent an important class of drug targets for stroke, ischemia, cancer and inflammatory diseases. […] One goal of this project was to identify compounds that act as allosteric inhibitors via stabilizing the procaspase form of the enzyme. Previous work in Well's laboratory has shown that such allosteric inhibitors can be identified and these act by binding at the dimer interface of enzyme (Hardy, Lam et al., 2004).
The biochemical assay was configured using purified caspase 7 at a high enzyme concentration to promote formation of the homodimers and thus facilitate the identification of allosteric inhibitors. The overall goal was to identify reversible inhibitors with better drug-like properties than the currently available set of aspartyl-containing peptidomimetics that covalently bind the active site. Caspase 7 was assayed using the profluorescent substrate Ac-DEVD-AFC. After initiation of the assay with substrate the plates were rapidly read using an automated robotic system (Kalypsys, Inc.) to maintain consistent timing. A kinetic mode of detection was used where the initial rate was collected (estimated final product formation was ~10%). Compounds were screened as a concentration-titration series that ranged from 57 uM to 0.7 nM. Below is the protocol used for caspase 7.
NCGC Assay Protocol Summary:
Caspase 7 was prepared in buffer (50 mM HEPES pH 7.5, 50 mM KCl, 200 mM NaCl, 10 mM DTT, 0.1% CHAPS) at a concentration of 66.6 nM and 3 uL was dispensed to all wells using black solid Kalypsys 1536-well plates. 20 nL of DMSO containing compounds was added using a pin-tool (Kalypsys Inc.) to columns 5-48. Then 20 nL of DMSO solution from a control plate was added to columns 1-4. Controls were: Column 1, 16 point titration with each concentration in duplicate (1:1 dilutions in DMSO; final starting concentration was 57 uM) of the caspase 7 inhibitor Ac-DEVD-CHO (Alexis Biochemicals); Column 2, a 16 point titration with each concentration in duplicate of the free AFC fluorophore prepared in DMSO (Alexis Biochemicals), final starting was 40 uM; Column 3 neutral (DMSO only) control; Column 4: DMSO alone, to serve as a negative control (no substrate was added). Then 1 uL of 20 uM the substrate Ac-DEVD-AFC (Alexis Biochemicals) prepared in the same buffer was dispensed to all wells except columns 2 and 4 and the plates were immediately transferred (< 1 min) to the Viewlux. The plates were then exposed using 405 nm excitation/520 nm emission filters for 4 sec and read at 20 sec intervals for 3 min. Final enzyme concentration was 50 nM and the final substrate concentration was 5 uM.
Concentration-response curves were fitted to the data calculated from slope of the linear regression of fluorescent intensity versus time (the rate). The concentration-effect curves were then classified based on curve quality (r2), response magnitude and degree of measured activity. […] Inconclusive compounds had appreciable concentration-dependent effects on both the measured rate and the interpolated basal fluorescence intensity at the start of the reaction but where the basal fluorescent intensity was marginal (e.g. < 10-fold). Inconclusive compounds also encompass highly fluorescent compounds (>100-fold increases in fluorescent intensities values relative to controls) where artificial concentration-dependent decreases in the rate occurred at high compound concentrations due to fluorescent interferences.
Keywords: Caspase 7, proteases, profluorescent, MLSMR, MLSCN, NIH Roadmap, qHTS, NCGC
Potency is the fitted concentration of half-maximal effect.
Throughout, for activity change, negative = inhibition: % of control where 0% means no effect.

| SMILES | activity change, negative = inhibition | Potency |
| --- | --- | --- |
| CCN(c1ccccc1)S(=O)(=O)c1cccc(C(=O)O)c1 | -0.863% |  |
| COC(=O)c1ccc(C23CC4(C2)[C@H](CN(Cc2cccnc2)[C@@H]4c2ccccc2)C3c2ccc(Cl)nc2)cc1 (some centres undefined) | -1.86% |  |
| CC(=O)c1c(C)n(-c2ccc(N(C)C)cc2)c2ccc(OCC(N)=O)cc12 | 0.0847% |  |
| O=C(Nc1nsc(-c2ccccc2)n1)c1ccncc1 | 0.285% |  |
| O=C(Nc1cccc(Cl)c1)OCc1ccccn1 | 1.86% |  |
| Cc1nn2c3cc(N4CCOCC4)ccc3nc2c2ccccc12 | 0.94% |  |
| C=C1C([C@@]2(C)C(OC(C)=O)CC(=O)O[C@@](C)(COC(C)=O)C2CC(=O)OC)C(OC=O)C(OC(=O)C(O)C(C)CC)[C@]2(C)C(c3ccoc3)CC(=O)C12O (some centres undefined) | 0.439% |  |
| O=C(NCc1ccco1)c1cc(-c2cccnc2)nc2ccc(Cl)cc12 | -1.35% |  |
| Clc1ccc(C2[C@H]3CN(CC4CCCCC4)[C@H](c4ccccc4)C34CC2(c2cccnc2)C4)cn1 (some centres undefined) | -2.48% |  |
| COc1cc(=O)[nH]c(=O)n1C(=O)Cc1ccccc1 | -0.165% |  |
| COc1ccc(CCC(=O)c2c(O)cc(OC3OC(CO)C(O)C(O)C3O[C@@H]3OC(C)C(O)C(O)C3O)cc2O)cc1O (some centres undefined) | 0.803% |  |
| COc1ccc(-c2nc3cnc(OC)nc3n(Cc3ccc(F)cc3)c2=O)cc1 | -10.3% |  |
| CCNC(=O)CCc1nc(-c2ccc(C(C)(C)C)cc2)no1 | -1.09% |  |
| O=C(O)CC(C(=O)O)C(CC(=O)O)C(=O)O (centres undefined) | 0.506% |  |
| CC(C)C1=CC2=CC[C@@H]3[C@](C)(CO)CCC[C@]3(C)C2CC1 (some centres undefined) | -1.8% |  |
| CC(=O)OC(C(=O)NC1CCCCC1)c1ccccc1 (centres undefined) | 0.612% |  |
| COc1ccccc1C(=O)C(O)c1ccccc1OC (centres undefined) | -0.715% |  |
| O=C(CSc1nc2ccccc2o1)N1CCN(c2ccccc2)CC1 | -0.235% |  |
| CC(=O)N(CN1C(=O)C2CC=CCC2C1=O)c1cccc(Cl)c1 (centres undefined) | -16.2% |  |
| O=C(NCc1ccccn1)c1cc2ccccc2oc1=O | -0.481% |  |
| C/C(=N\O)C1(C)N(O)C(C)(C)C(c2ccc(Br)cc2)=[N+]1[O-] (centres undefined) | 0.703% |  |
| C=C(C)C1CC=C(CO)CC1 (centres undefined) | 2.74% |  |
| Cc1cccc2c3c(ccc12)C1=C(C(=O)C3=O)C(C)CO1 (centres undefined) | -21.5% |  |
| COC1C[C@@H](O[C@@H]2C(C)C(=O)OC(C)C(C)C(O)C(C)C(=O)[C@@]3(CO3)CC(C)C(OC3OC(C)CC(N(C)C)C3O)C2C)OC(C)[C@@H]1O (some centres undefined) | 2.56% |  |
| CN(C)CCSS(=O)(=O)O | -1.05% [at 11.5 µM] |  |

| SMILES | activity change, negative = inhibition | Potency |
| --- | --- | --- |
| Nc1nc2nc(Cl)[nH]c2c(=O)[nH]1 | 1.16% |  |
| Cc1cccc(NC(=O)CSc2nnc(CCCCCNC(=O)OC(C)(C)C)o2)c1C | -0.868% |  |
| COc1ccc(CC(=O)Nc2nc3n(n2)C(c2ccccc2)CC(=O)N3)cc1OC (centres undefined) | 0.956% |  |
| COC(=O)[C@@H]1C[C@@]2(O)[C@H](O)[C@H](O)[C@H](O)C[C@H]2N1Cc1ccc(C)s1 | -0.351% |  |
| COC(=O)[C@@H]1C[C@@]2(O)[C@@H](O)[C@@H](O)[C@@H](O)C[C@H]2N1Cc1ccc(C)s1 | -1.65% |  |
| COc1ccc(OCc2cccc(C(=O)N3CCCC3)c2)cc1 | -1.42% |  |
| CO[C@H]1COC(=O)CCC[C@@H](C)[C@H](OC)COC(=O)[C@@H](C)NC(=O)C/C=C\[C@@H]1C | 0.707% [at 11.5 µM] |  |
| O=C(O)C(O)[C@@](O)(Cc1ccc(O)cc1)C(=O)O (some centres undefined) | 0.744% |  |
| OCCCNCc1ccccn1 | 0.29% [at 11.5 µM] |  |
| O=C1CSC(c2cccc(F)c2)N1c1ccccc1F (centres undefined) | 0.368% |  |
| Cc1cc(C)c(C)c(S(=O)(=O)Nc2ccc(O)cc2)c1C | 0.495% |  |
| CCCCCCCCCc1ccc(OCCOCCOCCOCCOCCOCCOCCOCCOCCO)cc1 | -6.3% |  |
| CCOC(=O)C1CCCN(C(=O)c2ccc(CS(=O)(=O)c3ccc(Br)cc3)o2)C1 (centres undefined) | -1.53% |  |
| CN1CC(=O)N=C1N | 2.7% |  |
| COc1ccc(OC)c2[nH]c(=O)c(CCNC(=O)C(C)(C)C)cc12 | -0.648% |  |
| O=C(O)c1c(Br)c(Br)c(Br)c(Br)c1C1c2ccc(O)cc2Oc2cc(O)ccc21 |  | 3.98 µM (active) |
| COc1cccc(N2CCN(C(=O)C3CCCN(S(=O)(=O)c4cnc[nH]4)C3)CC2)c1 (centres undefined) | 1.11% |  |
| CCN1CCN(C(=O)c2ccccc2N(C)S(=O)(=O)c2ccc(C)cc2)CC1 | -1.87% |  |
| C[C@H]1CC[C@H](C(=O)O)N[C@@H]1c1ccc(C#Cc2ccccc2)cc1 | 1.78% [at 11.5 µM] |  |
| O=C(CC1CCCCC1)Nc1c2c(nn1-c1ccc(F)cc1)CS(=O)(=O)C2 | -1.72% |  |
| COc1ccc(C2CC(=O)c3c(O)cc(OC4OC(COC5OC(C)C(O)C(O)C5O)C(O)C(O)C4O)cc3O2)cc1O (centres undefined) | 0.477% |  |
| C/C=C(/C)C(=O)OC1Cc2c(ccc3ccc(=O)oc23)OC1(C)C (centres undefined) | 1.54% |  |
| CC(C)N(CCNC(=O)c1ccc(-n2c(=O)c(=O)[nH]c3ccccc32)cc1)C(C)C | 1.72% |  |
| COc1ccc(N2C(=O)CN=C2Nc2cccc(C)c2C)cc1OC | -9.88% |  |

Source: PubChem BioAssay AID889 (National Center for Advancing Translational Sciences (NCATS), 2007)
